Measured values reported in PubChem BioAssay (NCI).
This is part of a sample that, as a whole, favours compounds with a hit. Of some 79,000 tested, about 15% had one in any assay. A number with no mark means an inactive call. Calls of active or inactive are those of the source. Rule as the data show it: active = growth inhibition above about 70%; inactive = the rest. Where a SMILES comes first, the peptide text is derived from it. [ ]: non-standard residue; d: D form. The star is where a group is joined. Cbz = O=C(OCc1ccccc1)*; Nva = CCC[CH](N)C(=O)O

Assays:
[1] = NCI Yeast Anticancer Drug Screen. Data for the rad50 strain (AID 155);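 also: 0% = growth of vehicle-only cultures of the same strain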; conditions: S. cerevisiae rad50 strain growth inhibition; at 50.0 µM; stronger effect = higher value
In short: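 Growth of the mutant yeast was measured after compound exposure and referenced to vehicle-treated cultures.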

[2] = NCI Yeast Anticancer Drug Screen. Data for the mec2-1 strain (AID 157); conditions: S. cerevisiae mec2-1 strain, at 50.0 µM, stronger effect = higher value
In short: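 Each compound was tested on mec2-1 yeast, a strain altered in DNA damage repair or cell cycle control. Growth inhibition is reported relative to vehicle.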

[3] = NCI Yeast Anticancer Drug Screen. Data for the sgs1 mgt1 strain (AID 161);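 also: 0% = growth of cultures given vehicle only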; conditions: S. cerevisiae sgs1 mgt1 strain, at 50.0 µM, stronger effect = higher value
In short: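 Inhibition of yeast growth, normalised to vehicle-treated controls, is reported for a strain bearing genetic alterations in DNA damage repair.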

[4] = NCI Yeast Anticancer Drug Screen. Data for the cln2 rad14 strain (AID 165);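 also: 0% = growth equal to vehicle treated cultures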; conditions: S. cerevisiae cln2 rad14 strain, at 50.0 µM, stronger effect = higher value
In short: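 Test compounds were added to cln2 rad14 yeast cultures; inhibition of growth was then determined by comparison with vehicle treatment.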

[5] = NCI Yeast Anticancer Drug Screen. Data for the bub3 strain (AID 167); conditions: S. cerevisiae bub3 mutant strain, at 50.0 µM, stronger effect = higher value
In short: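 Whole-cell yeast assay. The mutant strain was incubated with compounds, and growth inhibition was determined by comparison with vehicle-treated cells.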

[6] = NCI Yeast Anticancer Drug Screen. Data for the mlh1 rad18 strain (AID 175); conditions: S. cerevisiae mlh1 rad18 strain growth inhibition; at 50.0 µM; stronger effect = higher value
In short: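 Inhibition values reflect reduced growth of mutant yeast versus vehicle-treated controls following compound exposure; the mutations affect DNA damage repair.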

| Structure (SMILES) | growth inhibition [1] | growth inhibition [2] | growth inhibition [3] | growth inhibition [4] | growth inhibition [5] | growth inhibition [6] |
| --- | --- | --- | --- | --- | --- | --- |
| CC(NS(=O)(=O)c1cccc(C(=O)O)c1)c1ccccc1 (stereo not drawn) | 10.3% | -14.5% | 0.3% | -38.4% | 3.25% | -0.05% |
| COC(=O)C1OC1C(=O)OC (stereo not drawn) | -17.4% | -26.5% | 1.15% | -28.9% | 12.3% | 1.6% |
| COc1ccccc1/C=C(\C#N)C(=O)O | 15.9% | -31.3% | -0.75% | 8.6% | -6.65% | -17.9% |
| CCOC(=O)c1ccc(N=C2C(=S)N(c3ccc(C(=O)OCC)cc3)C(=N)N2/N=C/c2ccccc2)cc1 | 19.4% | 13.4% | 11.5% | -4.55% | 31.9% | 1.95% |
| O=C1OCCc2c1[nH]c1ccccc21 | 12.9% | 10.7% | 5.65% | 22.9% | 13.5% | 17.6% |
| CNc1ccc(Br)cc1[N+](=O)[O-] | -22.2% | -22.7% | -12.9% | -0.2% | -26.7% | -15.4% |
| N#CSc1nc[nH]c1C(N)=O | -38.2% | -12.4% | 3.45% | -16.6% | -26.3% | -4.4% |
| COC1OC2COC(c3ccccc3)OC2C(OS(=O)(=O)c2ccc(Br)cc2)C1OS(=O)(=O)c1ccc(Br)cc1 (stereo not drawn) | -10.5% | 13.7% | -1.3% | -14.7% | -11.8% | 21.6% |
| Cn1nc(C(=O)NN)c(=O)[nH]c1=O | 10.9% | -6.75% | 0.8% | -20.6% | 6.6% | 16.9% |
| CCCC(NC(=O)OCc1ccccc1)C(=O)NC(CCSC)C(=O)O (stereo not drawn) (Cbz-[Nva]-Met-OH; configuration not given here) | -54.6% | -1.6% | -4.65% | 11.5% | -0.85% | -5.95% |
| Cc1cc(Cc2c(F)c(F)c(Cc3cc(C)no3)c(F)c2F)on1 | 8.35% | 5.6% | 8.85% | 1.1% | 0.4% | 18.1% |
| O=C(/C=C/c1ccc(OCC(=O)N2CCN(c3ccccc3)CC2)cc1)c1ccc(Cl)cc1 | 13.6% | 13.9% | -5.8% | 0.55% | 2.7% | -4.45% |
| c1ccc(CCc2ccncc2)cc1 | -3.05% | -22.6% | -8.35% | -26.5% | 3.6% | -13.3% |
| CCOC(=O)N(C)Cc1ccc(Cl)cc1 | 5.75% | -1.1% | 1.25% | -26.2% | -11.8% | 21.4% |
| C/C(=N/O)c1c[n+]([O-])ccn1 | -3.9% | -3.15% | -7.9% | -31.2% | 4.7% | -0.5% |
| CCOC(=O)C(Cl)(NC(=O)c1ccc(F)cc1)C(F)(F)F (stereo not drawn) | -6.25% | 6.7% | -18.5% | 7.3% | -12.9% | -18.1% |
| CCCCN(CCCC)CCCNC(=S)Nc1ccccc1 | -3.25% | 24.2% | 38.1% | -7.25% | 3.25% | 36.4% |
| COC(=O)CCCCl | -51% | -56.4% | -38% | 8.25% | -21% | -15.6% |
| CCCCCCCCCCCCCCCCCC(=O)N/N=C/c1ccccc1OC | 7.05% | 11.9% | 9.25% | -1.6% | -2.05% | 28.1% |

| Structure (SMILES) | growth inhibition [1] | growth inhibition [2] | growth inhibition [3] | growth inhibition [4] | growth inhibition [5] | growth inhibition [6] |
| --- | --- | --- | --- | --- | --- | --- |
| CC(C)(C)[N]=[V]([Cl])([Cl])[Cl] | 3.65% | -0.65% | -7.3% | -6.35% | -10.6% | -10.1% |
| CCO/C([O-])=C(\C=N\S(=O)(=O)c1ccc(C)cc1)[n+]1ccccc1 | 8.8% | 13.8% | 5.1% | -20.2% | -3.85% | 2.65% |
| C[N+](C)(C)CC(=O)N/N=C/c1oc(-c2cccc([N+](=O)[O-])c2)c(-c2cccc([N+](=O)[O-])c2)c1[N+](=O)[O-] | 19.4% | 11.7% | 11.8% | 16.3% | -19% | 3.35% |
| NOCc1cc(Cl)sc1Cl | 24.9% | -2.9% | 6.1% | 60% | -23.9% | 11.3% |
| O=C(c1ccccc1)C1CCCCN1C(=O)c1ccccc1 (stereo not drawn) | -13.8% | -8.3% | -4.6% | -17.3% | 27.9% | -21.9% |
| COS(=O)(=O)Cc1ccccc1 | -21.6% | -15% | -16.8% | -19.2% | -12.3% | 8.45% |
| O=C1OC2C(O)C3CC1C2O3 (stereo not drawn) | -8.15% | -6.05% | -5.5% | -6.85% | -2.25% | 0.45% |
| O=C1CCC(C(Sc2ccccc2)(Sc2ccccc2)Sc2ccccc2)C1 (stereo not drawn) | -5.05% | -21.7% | -22% | -7.2% | -1.55% | -41.4% |
| C=CCC1=C(C)C(OC(=O)/C=C/c2ccco2)CC1=O (stereo not drawn) | 10.3% | -5.2% | 8.6% | -5.5% | 30.3% | -0.2% |
| CC(=O)c1cccc(NC(=O)/C(=N\NC(=S)NN)C2C(=O)Nc3ccccc3S2=O)c1 (stereo not drawn) | -3.6% | -42.4% | -13.1% | -4.15% | -1.8% | -10.5% |
| Cc1ccc(/C=C/c2cc(/C=C/c3ccc(C)cc3)c([N+](=O)[O-])cc2[N+](=O)[O-])cc1 | 23.2% | -15.2% | -2.3% | -61.8% | -1.4% | 1.2% |
| CC1(C)CC(NC(=O)C(C)(C)Oc2ccc(Cl)cc2)CC(C)(C)N1 | 32.5% | 6% | 25.9% | -12% | 9.15% | 25.8% |
| NC(=O)c1cc(Br)ccc1O | 11.2% | -12.7% | 6.9% | 8.9% | -19.4% | 17.2% |
| N#CC(=O)Nc1ccc(Cl)c(Cl)c1 | -18.6% | -11.2% | -14.6% | -76.6% | -2.15% | 0.4% |
| NC(=O)N/N=C1/CCC(O)CC1CC(=O)O (stereo not drawn) | -7.85% | -4.75% | -7.05% | 12.7% | -57.9% | -2.95% |
| c1ccc(CN2CCC(N3CCCC3)CC2)cc1 | -22.7% | -26.1% | -22% | 10.7% | -23.3% | -29.9% |
| COc1ccc(/C=C(\C)C=C(C#N)C#N)cc1 | 45.5% | 39.8% | 52% | 38% | 45.1% | 59.7% |
| Cc1ccc(C2(c3ccccc3)c3ccccc3C(=O)N2c2ccccc2)cc1 (stereo not drawn) | 97% (active) | 97.6% (active) | 97.7% (active) | 95% (active) | 97.2% (active) | 96.9% (active) |
| CCc1n[nH]c(=O)n1/N=C/c1c(O)ccc2ccccc12 | 0.45% | 10.8% | 1.05% | 9.05% | 6% | 18.9% |
